From PubChem BioAssay AID493200 (National Center for Advancing Translational Sciences (NCATS), 2011)
Results filed as inconclusive are left out. Entries that show only a call come without a potency. The source made the active and inactive calls. Calls come from the whole dose curve; as a rule, active = well fitted activation curve with a large enough effect; inconclusive = small, poorly fitted or top-dose-only effect; inactive = no such curve, though single readings can be large or run the other way.

Assay: qHTS Assay for Rab9 Promoter Activators: Initial hit validation from the primary screen
Conditions: Huh7 Rab9 promoter luciferase reporter, 24 h; series mostly up to 46.1 µM
How it was run: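 Luciferase signal, read 10 min after Amplite reagent, reports Rab9 promoter activation. Compounds in DMSO were applied for 24 h at 37C to Rab9-luciferase Huh7 cells, pre-incubated 2 h in reduced-serum medium with 10% FBS.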
Potency is the fitted concentration of half-maximal effect.

| SMILES | Potency |
| --- | --- |
| NC(=O)C(=O)NN=C1C2CC3CC(C2)CC1C3 | inactive |
| Cc1ccc(S(=O)(=O)N2CCN(c3cnn(C)c(=O)c3Cl)CC2)cc1 | inactive |
| NNC(=O)c1cccc(S(=O)(=O)Nc2cc(Cl)ccc2Cl)c1 | inactive |
| O=C(C1COc2ccccc2O1)N1CCN(S(=O)(=O)c2ccccc2)CC1 (centres undefined) | inactive |
| CCN(Cc1nc2cc(Cl)ccc2c(=O)[nH]1)C(=O)C1CC(=O)N(c2cccc3ccccc23)C1 (centres undefined) | inactive |
| CC(=O)[C@@H]1[C@@H](C(=O)c2ccc(C)cc2)[C@]2(C(=O)Nc3ccccc32)[C@H]2C=Cc3cc(F)ccc3N12 | inactive |
| Cc1nc(-c2ccc(S(=O)(=O)Oc3ccc(Cl)cc3Cl)s2)cs1 | inactive |
| CCOC(=O)C1(Cc2cccc(Cl)c2)CCCN(C(=O)CCSC)C1 (centres undefined) | inactive |
| COc1cccc(CNC(=O)CN(c2cc(C)cc(C)c2)S(=O)(=O)c2c(C)noc2C)c1 | inactive |
| O=C(NC(=S)Nc1ccc(CN2CCCCC2)cc1)c1cc2ccccc2o1 | inactive |
| CCOC(=O)CSc1nc2cc3c(cc2cc1C#N)OCO3 | 888 nM (active) |
| Cn1c(SCc2ccccc2)nnc1-c1cnccn1 | 14100 nM (active) |
| CC(C)C1(CCNC(=O)c2cccs2)CCOC(C)(C)C1 (centres undefined) | inactive |
| CCC(C)(C)NC(=O)C(c1ccc(OC)cc1)N(Cc1cccs1)C(=O)CCC(=O)Nc1cc(C)on1 (centres undefined) | inactive |
| O=C(NCCc1ccccc1)c1cc2ncc(Br)cn2n1 | 25000 nM (active) |
| CC1=C(C(=O)OC2CCCC(C)C2)C(c2ccccc2)NC(=O)N1 (centres undefined) | inactive |
| CCCOC(=O)Cn1cnc2scc(-c3ccc(OC)cc3)c2c1=O | inactive |

| SMILES | Potency |
| --- | --- |
| CCCNC(=O)C1CCN(S(=O)(=O)c2ccc3[nH]c(=O)ccc3c2)CC1 | inactive |
| COc1ccc(NC(=O)Nc2ccc(Cc3ccncc3)cc2)cc1OC | inactive |
| CC(C)C(NC(=O)c1ccc([N+](=O)[O-])cc1Cl)C(=O)N1CCCC1 (centres undefined) | inactive |
| Brc1ccccc1-c1nnc(CSc2nnc3sc4ccccc4n23)o1 | inactive |
| CCN(CC)S(=O)(=O)c1ccc(NCc2ccccn2)nc1 | inactive |
| O=C(NCC1CCCO1)C(c1ccc(F)cc1)N(Cc1ccc2c(c1)OCO2)C(=O)c1ccc(CN2CCOCC2)o1 (centres undefined) | inactive |
| CCC(=O)N1c2ccccc2NC2=C(C(=O)CCC2)C1c1ccc(N(C)C)cc1 (centres undefined) | inactive |
| O=C(CSc1nnc(-c2ccccn2)o1)Nc1ccccc1F | 1120 nM (active) |
| Cc1nn(CCCC(=O)NCc2ccc(F)cc2)c(C)c1[N+](=O)[O-] | inactive |
| CC(C)(C)NC(=S)NNC(=O)c1ccc2ncccc2c1 | 1770 nM (active) |
| Nc1c(N(CCO)C(=O)/C=C/c2ccco2)c(=O)[nH]c(=O)n1Cc1ccccc1 | inactive |
| COc1ccc(C)cc1N(C(=O)CNC(=O)c1ccco1)C(C(=O)NC1CCCC1)c1cccnc1 (centres undefined) | inactive |
| O=C(Nc1nc2ccc(F)cc2s1)c1ccc(N2CCCC2=O)cc1 | 199 nM (active) |
| CCCOP(=O)(c1ccc(N(C)C)cc1)C(O)c1cccnc1 (centres undefined) | inactive |
| O=C(CCN1C(=O)c2ccccc2C1=O)Nc1ccc(-c2nc3ccccc3s2)cc1 | 281 nM (active) |
| COc1ccc(OC)c(S(=O)(=O)N2CCN3CCCC3C2)c1 (centres undefined) | inactive |
| Cc1nc2sc(C(=O)OC(C)C)c(N)c2c(C)c1C | 15800 nM (active) |
